According to publication PMC7862700, “An all-to-all approach to the identification of sequence-specific readers for epigenetic DNA modifications on cytosine”:

Experiments:
Experiment in all cases: DAPPL (digital affinity profiling via proximity ligation, sequencing); 10 mM Tris-HCl pH 7.5, 50 mM NaCl, 1 mM DTT, 4% glycerol, room temperature, 30 min; GST-TFs on glutathione beads, 16-mer random dsDNA library, 0.1% formaldehyde crosslink after washing; high values mean tight binding
Details in all cases: protein: recombinant; tags: N-terminal GST; dsDNA, one strand shown
GABPA = molecular target: T1, GABPA (Homo sapiens, UniProt Q06546 1-454)
T1 sequence: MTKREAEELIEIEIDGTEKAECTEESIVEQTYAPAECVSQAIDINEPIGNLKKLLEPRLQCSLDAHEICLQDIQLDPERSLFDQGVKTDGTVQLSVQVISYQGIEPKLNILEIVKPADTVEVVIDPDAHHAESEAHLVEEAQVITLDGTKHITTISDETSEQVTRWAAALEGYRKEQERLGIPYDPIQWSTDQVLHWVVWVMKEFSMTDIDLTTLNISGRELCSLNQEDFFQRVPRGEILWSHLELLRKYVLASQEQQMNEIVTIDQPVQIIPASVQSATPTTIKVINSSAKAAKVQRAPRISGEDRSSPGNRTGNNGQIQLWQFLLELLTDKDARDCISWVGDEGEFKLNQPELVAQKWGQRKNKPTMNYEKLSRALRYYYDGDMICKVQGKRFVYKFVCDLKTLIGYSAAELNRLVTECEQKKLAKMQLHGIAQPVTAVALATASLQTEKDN
In short: (§1)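 A tag-only sample was pooled with DNA-barcoded human transcription factors that had been expressed in yeast as GST fusions and captured on glutathione beads. The pools were incubated for 30 min at room temperature with 200 nmole of a random double-stranded 16-mer DNA library in Tris/NaCl/DTT/glycerol buffer, then washed, crosslinked with 0.1% formaldehyde, proximity-ligated (BsaI/T4 ligase, 1 h, 37 °C), PCR-amplified and sequenced on an Illumina NextSeq500. Binding signal is each hexamer's read frequency for a factor divided by its frequency for the tag-only sample.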

EHF = molecular target: T2, EHF (Homo sapiens, UniProt Q9NZC4 1-300)
T2 sequence: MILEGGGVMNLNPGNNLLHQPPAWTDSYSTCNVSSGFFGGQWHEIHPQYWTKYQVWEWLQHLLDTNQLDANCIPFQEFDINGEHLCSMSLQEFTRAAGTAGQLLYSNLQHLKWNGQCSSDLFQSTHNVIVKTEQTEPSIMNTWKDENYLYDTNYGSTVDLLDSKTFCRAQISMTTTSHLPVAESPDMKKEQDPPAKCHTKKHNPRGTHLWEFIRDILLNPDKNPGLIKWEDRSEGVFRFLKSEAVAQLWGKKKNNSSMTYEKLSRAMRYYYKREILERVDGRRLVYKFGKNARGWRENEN
In short: as §1

SPI1 = SPI1 (Homo sapiens, UniProt P17947 1-270)
In short: as §1

ELK3 = molecular target: T3, ELK3 (Homo sapiens, UniProt P41970 1-407)
T3 sequence: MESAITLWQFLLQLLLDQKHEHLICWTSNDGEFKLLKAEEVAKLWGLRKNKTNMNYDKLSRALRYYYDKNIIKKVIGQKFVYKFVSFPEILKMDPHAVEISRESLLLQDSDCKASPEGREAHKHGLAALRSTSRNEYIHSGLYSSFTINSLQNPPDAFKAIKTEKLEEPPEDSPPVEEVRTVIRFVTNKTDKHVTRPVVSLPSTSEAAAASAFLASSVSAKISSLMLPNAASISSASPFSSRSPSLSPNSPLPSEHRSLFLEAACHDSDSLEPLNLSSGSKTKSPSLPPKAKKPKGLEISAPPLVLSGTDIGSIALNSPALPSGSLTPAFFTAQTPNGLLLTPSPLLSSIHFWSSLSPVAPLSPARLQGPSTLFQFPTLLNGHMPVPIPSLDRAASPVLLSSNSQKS
In short: as §1

FEV = molecular target: T4, FEV (Homo sapiens, UniProt Q99581 1-238)
T4 sequence: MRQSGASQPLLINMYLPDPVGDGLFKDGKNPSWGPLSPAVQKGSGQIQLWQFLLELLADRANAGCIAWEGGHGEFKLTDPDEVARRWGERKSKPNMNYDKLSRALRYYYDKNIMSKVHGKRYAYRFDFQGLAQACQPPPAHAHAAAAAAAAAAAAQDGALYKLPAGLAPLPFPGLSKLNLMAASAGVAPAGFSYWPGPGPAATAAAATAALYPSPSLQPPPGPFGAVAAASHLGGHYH
In short: as §1

SPIC = molecular target: T5, SPIC (Homo sapiens, UniProt Q8N5J4 1-248)
T5 sequence: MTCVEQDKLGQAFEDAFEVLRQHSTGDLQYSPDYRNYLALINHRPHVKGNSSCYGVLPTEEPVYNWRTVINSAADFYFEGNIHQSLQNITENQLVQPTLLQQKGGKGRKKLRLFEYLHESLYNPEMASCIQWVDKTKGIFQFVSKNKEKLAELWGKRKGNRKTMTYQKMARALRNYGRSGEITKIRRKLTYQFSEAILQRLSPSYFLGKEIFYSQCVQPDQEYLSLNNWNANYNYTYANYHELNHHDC
In short: as §1

ELF3 = molecular target: T6, ELF3 (Homo sapiens, UniProt P78545 1-371)
T6 sequence: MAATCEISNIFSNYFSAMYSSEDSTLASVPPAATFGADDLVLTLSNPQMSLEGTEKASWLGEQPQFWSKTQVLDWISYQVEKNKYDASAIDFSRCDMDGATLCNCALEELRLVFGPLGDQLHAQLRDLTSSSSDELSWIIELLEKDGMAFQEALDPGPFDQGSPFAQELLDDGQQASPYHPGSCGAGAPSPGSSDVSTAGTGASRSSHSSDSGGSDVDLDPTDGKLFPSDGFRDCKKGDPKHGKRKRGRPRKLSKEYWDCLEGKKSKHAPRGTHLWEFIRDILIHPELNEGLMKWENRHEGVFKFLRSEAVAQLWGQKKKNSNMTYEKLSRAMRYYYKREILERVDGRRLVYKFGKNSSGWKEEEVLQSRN
In short: as §1

ETV1 = ETV1 (Homo sapiens, UniProt P50549 1-477)
Chain of ETV1 (P50549 whole entry): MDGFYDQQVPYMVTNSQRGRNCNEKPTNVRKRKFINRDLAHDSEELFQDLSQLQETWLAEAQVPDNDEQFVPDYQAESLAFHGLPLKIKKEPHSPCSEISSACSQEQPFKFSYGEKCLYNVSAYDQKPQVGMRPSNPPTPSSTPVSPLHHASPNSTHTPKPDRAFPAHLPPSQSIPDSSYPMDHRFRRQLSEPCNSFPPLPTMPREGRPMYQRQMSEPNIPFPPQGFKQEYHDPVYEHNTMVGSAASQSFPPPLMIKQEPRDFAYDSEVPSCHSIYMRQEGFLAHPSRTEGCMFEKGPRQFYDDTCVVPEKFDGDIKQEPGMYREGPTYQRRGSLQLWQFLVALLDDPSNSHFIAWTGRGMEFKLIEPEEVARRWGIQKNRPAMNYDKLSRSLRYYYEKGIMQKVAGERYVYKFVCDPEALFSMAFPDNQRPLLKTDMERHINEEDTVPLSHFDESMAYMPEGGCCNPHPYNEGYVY
In short: as §1

ERF = molecular target: T7, ERF (Homo sapiens, UniProt P50548 1-548)
T7 sequence: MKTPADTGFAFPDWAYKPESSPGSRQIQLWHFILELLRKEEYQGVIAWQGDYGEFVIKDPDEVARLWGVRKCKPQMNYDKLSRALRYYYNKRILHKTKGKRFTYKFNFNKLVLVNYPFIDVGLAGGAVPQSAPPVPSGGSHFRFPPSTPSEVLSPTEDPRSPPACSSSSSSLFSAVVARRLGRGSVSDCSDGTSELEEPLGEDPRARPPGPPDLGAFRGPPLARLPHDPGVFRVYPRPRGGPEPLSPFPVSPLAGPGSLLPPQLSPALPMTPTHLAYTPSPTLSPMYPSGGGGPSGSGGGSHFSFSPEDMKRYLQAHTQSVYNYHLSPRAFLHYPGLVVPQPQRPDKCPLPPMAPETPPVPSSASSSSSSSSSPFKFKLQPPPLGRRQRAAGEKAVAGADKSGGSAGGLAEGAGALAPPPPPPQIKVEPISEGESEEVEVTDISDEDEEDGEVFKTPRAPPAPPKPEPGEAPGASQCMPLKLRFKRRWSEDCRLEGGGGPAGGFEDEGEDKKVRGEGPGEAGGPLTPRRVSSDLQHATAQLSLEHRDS
In short: as §1

ETS2 = molecular target: T8, ETS2 (Homo sapiens, UniProt P15036 1-469)
T8 sequence: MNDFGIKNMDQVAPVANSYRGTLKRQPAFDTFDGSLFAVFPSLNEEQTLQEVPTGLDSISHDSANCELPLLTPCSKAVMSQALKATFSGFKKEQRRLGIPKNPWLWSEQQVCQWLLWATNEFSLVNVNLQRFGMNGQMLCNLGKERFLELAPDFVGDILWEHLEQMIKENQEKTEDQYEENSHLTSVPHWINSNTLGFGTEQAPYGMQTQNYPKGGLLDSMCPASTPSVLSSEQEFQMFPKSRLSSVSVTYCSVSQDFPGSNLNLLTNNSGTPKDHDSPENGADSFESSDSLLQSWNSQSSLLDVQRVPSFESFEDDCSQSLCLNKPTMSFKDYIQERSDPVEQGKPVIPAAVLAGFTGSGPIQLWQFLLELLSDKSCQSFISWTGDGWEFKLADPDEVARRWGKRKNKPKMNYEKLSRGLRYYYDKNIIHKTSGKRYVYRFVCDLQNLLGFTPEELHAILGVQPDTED
In short: as §1

ELF5 = molecular target: T9, ELF5 (Homo sapiens, UniProt Q9UKW6-2 1-255)
T9 sequence: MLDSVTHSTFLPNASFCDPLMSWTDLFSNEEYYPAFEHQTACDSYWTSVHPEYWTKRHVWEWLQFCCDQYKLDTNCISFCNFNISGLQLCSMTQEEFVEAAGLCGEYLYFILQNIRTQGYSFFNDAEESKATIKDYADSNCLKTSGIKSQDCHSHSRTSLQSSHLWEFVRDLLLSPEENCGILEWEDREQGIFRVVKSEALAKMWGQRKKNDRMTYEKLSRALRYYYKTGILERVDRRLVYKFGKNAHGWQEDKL
In short: as §1

ETV3 = molecular target: T10, ETV3 (Homo sapiens, UniProt P41162-2 1-143)
T10 sequence: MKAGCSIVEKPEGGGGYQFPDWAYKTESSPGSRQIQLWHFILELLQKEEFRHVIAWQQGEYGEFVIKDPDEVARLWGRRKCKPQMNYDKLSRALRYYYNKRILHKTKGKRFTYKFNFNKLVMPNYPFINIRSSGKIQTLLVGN
In short: as §1

ETV6 = ETV6 (Homo sapiens, UniProt P41212 1-452)
Chain of ETV6 (P41212 whole entry): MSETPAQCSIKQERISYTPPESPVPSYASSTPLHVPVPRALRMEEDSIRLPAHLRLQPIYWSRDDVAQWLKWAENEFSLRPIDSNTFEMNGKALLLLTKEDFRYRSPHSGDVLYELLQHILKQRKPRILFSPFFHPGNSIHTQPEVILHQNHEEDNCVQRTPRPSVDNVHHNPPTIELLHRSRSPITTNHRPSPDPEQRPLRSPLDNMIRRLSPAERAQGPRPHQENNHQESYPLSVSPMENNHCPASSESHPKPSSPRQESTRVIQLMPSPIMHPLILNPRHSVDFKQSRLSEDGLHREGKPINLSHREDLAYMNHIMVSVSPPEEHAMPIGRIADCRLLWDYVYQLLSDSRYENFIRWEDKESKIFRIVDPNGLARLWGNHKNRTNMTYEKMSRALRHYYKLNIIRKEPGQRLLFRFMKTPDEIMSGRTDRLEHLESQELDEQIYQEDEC
In short: as §1

ERG = molecular target: T11, ERG (Homo sapiens, UniProt P11308 1-479)
T11 sequence: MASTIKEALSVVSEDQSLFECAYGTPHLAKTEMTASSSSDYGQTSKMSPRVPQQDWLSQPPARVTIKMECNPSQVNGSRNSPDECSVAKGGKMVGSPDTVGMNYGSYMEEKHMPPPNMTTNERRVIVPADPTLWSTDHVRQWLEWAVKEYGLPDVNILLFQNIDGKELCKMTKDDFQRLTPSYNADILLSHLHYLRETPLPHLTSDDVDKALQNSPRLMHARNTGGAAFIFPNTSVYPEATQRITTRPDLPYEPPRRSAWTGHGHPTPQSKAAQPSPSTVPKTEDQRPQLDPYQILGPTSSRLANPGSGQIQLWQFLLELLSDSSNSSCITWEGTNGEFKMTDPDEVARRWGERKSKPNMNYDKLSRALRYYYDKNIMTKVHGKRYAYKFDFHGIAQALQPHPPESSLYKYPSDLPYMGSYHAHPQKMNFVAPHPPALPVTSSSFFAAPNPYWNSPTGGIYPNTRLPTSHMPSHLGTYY
In short: as §1

ETV2 = molecular target: T12, ETV2 (Homo sapiens, UniProt O00321 1-342)
T12 sequence: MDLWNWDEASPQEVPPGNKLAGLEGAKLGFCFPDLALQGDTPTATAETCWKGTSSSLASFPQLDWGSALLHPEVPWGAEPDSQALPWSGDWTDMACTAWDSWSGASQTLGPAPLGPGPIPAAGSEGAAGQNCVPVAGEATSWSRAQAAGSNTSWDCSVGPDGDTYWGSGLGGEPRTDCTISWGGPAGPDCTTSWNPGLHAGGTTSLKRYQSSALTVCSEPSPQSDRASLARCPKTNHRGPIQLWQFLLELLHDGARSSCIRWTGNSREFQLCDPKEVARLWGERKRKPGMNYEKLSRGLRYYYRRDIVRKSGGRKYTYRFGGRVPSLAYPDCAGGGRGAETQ
In short: as §1

AGTAGC was tested, and the binding signal (GABPA) was 1.03 fold enrichment (6-mer frequency, TF over GST control), the binding signal (EHF) was 1.01 fold enrichment (6-mer frequency, TF over GST control) and the binding signal (SPI1) was 1.22 fold enrichment (6-mer frequency, TF over GST control). The binding signal (ELK3) was 1.05 fold enrichment (6-mer frequency, TF over GST control), the binding signal (FEV) was 1.04 fold enrichment (6-mer frequency, TF over GST control) and the binding signal (SPIC) was 1.04 fold enrichment (6-mer frequency, TF over GST control). The binding signal (ELF3) was 1.03 fold enrichment (6-mer frequency, TF over GST control), the binding signal (ETV1) was 1.05 fold enrichment (6-mer frequency, TF over GST control) and the binding signal (ERF) was 1.01 fold enrichment (6-mer frequency, TF over GST control). The binding signal (ETS2) was 1.07 fold enrichment (6-mer frequency, TF over GST control), the binding signal (ELF5) was 1.04 fold enrichment (6-mer frequency, TF over GST control) and the binding signal (ETV3) was 1.08 fold enrichment (6-mer frequency, TF over GST control). The binding signal (ETV6) was 1.08 fold enrichment (6-mer frequency, TF over GST control).
In the case of ACGAGC, the binding signal (GABPA) is reported as 1.01 fold enrichment (6-mer frequency, TF over GST control), the binding signal (ERG) is reported as 1.01 fold enrichment (6-mer frequency, TF over GST control) and the binding signal (EHF) is reported as 1.02 fold enrichment (6-mer frequency, TF over GST control). For the same sequence, the binding signal (ELK3) was 1.03 fold enrichment (6-mer frequency, TF over GST control), the binding signal (SPIC) was 1.06 fold enrichment (6-mer frequency, TF over GST control) and the binding signal (ETV2) was 1.04 fold enrichment (6-mer frequency, TF over GST control). For the same sequence, the binding signal (ELF3) was 1.01 fold enrichment (6-mer frequency, TF over GST control).
